# The supplement of paper PMC3334620
# Over roughly 33,000 sequences, “E-score (-0.5 to 0.5)” has its median near -8e-05; the highest 2% begin near 0.23. This excerpt belongs to a sample that is enriched for the highest values.
# Molecular target: T1, Nrg2 (UniProt P38082)
# T1 sequence: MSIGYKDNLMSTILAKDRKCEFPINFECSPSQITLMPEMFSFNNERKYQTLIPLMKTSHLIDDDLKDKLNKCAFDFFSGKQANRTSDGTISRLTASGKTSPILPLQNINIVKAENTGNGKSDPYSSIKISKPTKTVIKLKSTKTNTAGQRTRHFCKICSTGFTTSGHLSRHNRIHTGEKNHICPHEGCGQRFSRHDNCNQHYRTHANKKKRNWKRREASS
# Test: PBM E-score (8-mer binding enrichment) (E-score (-0.5 to 0.5)); higher = stronger / more preferred TF binding
# Details: protein concentration: 100 nM; construct: GST-full length
# Experimental: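 Universal 'all 10-mer' protein binding microarrays (Agilent AMADID 015681) probed with GST-tagged S. cerevisiae TFs (full-length or DBD) made by in vitro transcription/translation (PURExpress), about 100-200 nM. Bound TF was detected with fluorescent anti-GST. Each ungapped 8-mer (which stands for itself and its reverse complement) is scored by the PBM enrichment score (E-score), a modified Wilcoxon-Mann-Whitney statistic from -0.5 to +0.5, computed with the Universal PBM Analysis Suite. Scale: above 0.35 generally sequence-specific binding.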
row,Sequence,PBM E-score
1,CCCTGTCC,0.0104
2,CACCCTTA,0.147
3,GAAAGAAA,0.281
4,ACTCATTA,0.268
5,ATCTTGCA,0.256
6,CGTGAAGA,-0.0995
7,AGTAGGTC,-0.219
8,ACGATCGA,0.0838
9,CAACAAAC,0.0713
10,AATCATAC,0.116
11,CTTGATAA,0.147
12,TGGGGACA,-0.187
13,CGCTACTC,-0.0612
14,CCAGGGGC,0.0624
15,CGACAATA,0.235
16,CGCGCGAA,0.157
17,ATTAAAAA,0.246
18,AACATAAA,-0.0006
19,CATGGGGA,0.135
20,AACGAAAC,0.117
21,GAATTTCC,0.252
22,AATTGCTG,0.257
23,CTAAACCA,-0.179
24,CATTGAGC,-0.0461
25,CGAATCAC,0.117

row,Sequence,PBM E-score
1,GAAAATGA,-0.0055
2,ACAGAGCA,0.0833
3,CTAGATGA,-0.0603
4,ATCAACCA,0.0788
5,AACCCTGG,0.315
6,CACGGATG,-0.149
7,AACAATCT,0.0946
8,ACTACTAA,-0.00741
9,ATAAAAGG,-0.128
10,GCGAATTA,0.279
11,ACCTGAGC,0.0385
12,ATCTGCGC,0.0656
13,CCAAAAAA,0.18
14,ACAGCTGC,-0.0727
15,CATCCGAA,0.168
16,GGCGAGAA,0.16
17,ACGAGTAA,0.244
18,GCAATACA,0.298
19,AGTAATAC,-0.0266
20,GAACAATC,0.0696
21,CTCTATAC,-0.0911
22,AATACTGC,0.068
23,CCAAAGCA,0.119
24,GCCGCAAC,0.192
25,GGAACAAA,0.263

row,Sequence,PBM E-score
1,CGGTTTGC,-0.0375
2,AAGCAGTC,-0.135
3,ATACCAAT,0.0716
4,CCTCTAGC,-0.0815
5,ATACCCTA,0.119
6,GTTCGAAC,0.233
7,AAGAGAAA,0.0319
8,ATCCCCAT,0.124
9,AATGGCAG,0.0917
10,ATTAAAAT,0.174
11,AACCCTAT,0.195
12,ATTACAGC,-0.18
13,CTTATGGC,-0.0261
14,CGCAAGAA,0.299
15,ATGCGCGG,0.121
16,GGATTATA,0.24
17,CCCGACAG,-0.165
18,ACCCTCCT,-0.14
19,AACTCGGT,-0.00163
20,ATATATTG,-0.0404
21,AGGTTTCC,-0.0376
22,AACGCGAG,0.092
23,CCGGAGCC,-0.189
24,AAAGCAGT,0.201
25,ATATTATC,0.0409

row,Sequence,PBM E-score
1,AATTGGGC,-0.0483
2,ATAGTGAC,-0.0527
3,GAATTATA,0.0673
4,AGCTCTGG,-0.136
5,ATAAATAG,0.0238
6,CATCTTAC,-0.00815
7,CGACACAG,-0.0558
8,CTACCACC,-0.166
9,AAAGGGTT,0.0608
10,AGGGGGCC,-0.189
11,CGCGCGTA,0.133
12,TCTGACCA,0.216
13,CGCGGGGC,0.0564
14,AGCCTGTA,-0.126
15,AGATACTC,0.1
16,GGCTTCTA,-0.075
17,AAGGAAAC,-0.128
18,GCAAAACC,0.0964
19,CTTGCGCA,0.264
20,GTATAAAC,0.156
21,ACTACTAC,0.0486
22,TCTCTAAA,-0.134
23,ACTGCTCT,0.00123
24,ATGACAAC,0.239
25,ATGGGGTA,0.127

row,Sequence,PBM E-score
1,CCCAACTC,0.256
2,AACCCTTC,0.168
3,CCCACAAG,-0.0136
4,AACGATTC,0.0537
5,CCGCCCGG,-0.003
6,AGCGGCCT,-0.275
7,CAGCAGCC,0.0863
8,AGCACGGG,-0.00766
9,AATCGATC,0.0541
10,ACGAGTAT,0.0482
11,ATAAAAAT,0.122
12,ATAAAAAG,0.257
13,GGACAATA,0.239
14,AAATATAA,0.161
15,CAAACTCC,0.0622
16,TGAATACA,0.0782
17,ATAATACA,0.282
18,AGGCATAT,-0.0234
19,GCCGAAAA,0.239
20,CGGACGAC,-0.061
21,TAACACTA,0.248
22,ATAGGGAC,0.139
23,CATGAATC,0.115
24,AAGGAAAG,-0.137
25,GACTCGGA,-0.226

row,Sequence,PBM E-score
1,AATTCTCC,0.118
2,CTATAAAC,-0.086
3,AATTCTAT,-0.0322
4,GGACGCCA,-0.149
5,GAAGGCAC,0.0779
6,AGGCAAGG,-0.259
7,AAGCTTCC,-0.206
8,CATTAGTA,0.112
9,TCCAGGGA,0.242
10,CATGCGCA,0.164
11,ATATATAA,0.24
12,GAACTGCA,0.0913
13,ATACAATA,0.239
14,GCGACAGA,0.238
15,TAACTAGA,0.256
16,AGCTTTAG,-0.105
17,GCCGGAAA,0.104
18,AGACATTC,-0.0988
19,GAGACTAA,-0.027
20,CGTTAAAC,0.0981
21,CGCTTTTA,-0.0218
22,CCGACAGA,0.141
23,CACGGGGC,-0.0105
24,GACCTCGA,0.126
25,GGTCTTAA,-0.301

row,Sequence,PBM E-score
1,GGGGTCCA,0.27
2,CGAGTTTA,0.0171
3,AGTCGACC,-0.0853
4,CAAGGGAC,0.261
5,ACAAGGAT,-0.0601
6,TCCTAGGA,-0.0933
7,ACCTCGCG,0.116
8,AGACGCTA,-0.138
9,TCAGCTGA,0.279
10,CATAGCTC,-0.112
11,ATGCGCGA,0.00379
12,TCAATACA,0.0827
13,CCTTGGAC,-0.165
14,ATAATCAA,0.0599
15,GCCGCGCA,-0.0674
16,AGAGAAAG,-0.00961
17,ACCAATAT,0.213
18,CCTTAGTC,-0.119
19,GCGCGCGC,0.415
20,GCCCACCC,0.184
21,TCGAACGA,0.0281
22,AAGGTGCG,-0.0555
